Calls of active or inactive are those of the source. Rule for the calls: active = hit-call score of the fitted dose curve at least 0.9, where 1 is the maximum; inactive = score below 0.9.

This assay can be described thus: ATG_M_61_CIS: Attagene CIS-FACTORIAL HepG2 Assay for M61 Transcription Factor (Internal Marker) (AID 2282937). Particulars: HepG2 Attagene CIS-FACTORIAL M61 internal marker reporter; actives raise or lower the signal. How it is done:
ATG_CIS is a cell-based, multiplexed-readout assay that uses HepG2, a human liver cell line, with measurements taken at 24 hours after chemical dosing in a 24-well plate.ATG_M_61_CIS is one of 52 assay component(s) measured or calculated from the ATG_CIS assay. It is designed to make measurements of mRNA induction, a form of inducible reporter, as detected with fluorescence intensity signals by Reverse transcription polymerase chain reaction (RT-PCR) and Capillary electrophoresis technology.Data from the assay component ATG_M_61_CIS was analyzed into 1 assay endpoint. This assay endpoint, ATG_M_61_CIS, was analyzed with bidirectional fitting relative to DMSO as the negative control and baseline of activity. Using a type of inducible reporter, measures of mRNA for gain or loss-of-signal activity can be used to understand the background control at the transcription factor-level as they relate to the gene . Furthermore, this assay endpoint can be referred to as a secondary readout, because this assay has produced multiple assay endpoints where this one serves a background control function. To generalize the intended target to other relatable targets, this assay endpoint is annotated to the background measurement intended target family, where the subfamily is internal marker.
Human liver HepG2 cells are transiently transfected with multiple reporter transcription units (MRTUs) in 6-well plates using FuGene 6 reagent (Roche; 3 ml FuGene/1 mg DNA). The MRTU constructs are regulated by a cis-regulating element (promoter). […] A major difference between the CIS and TRANS system is that in CIS activities of endogenous TFs are measured, whereas the TRANS assay evaluates changes in activities of exogenous, chimeric NR-Gal4 proteins. […] At the end of 24 hour incubation, total RNA was isolated using TriZol reagent (Invitrogen). The isolated RNA is then reverse-transcribed using oligo(dT) primer and Mo-MLV reverse transcriptase (Invitrogen) with DNAse I (Ambion) treatment for 30 min. The one-tenth of the produced cDNA was amplified by PCR using Taq DNA polymerase (Invitrogen) and two reporter sequence-specific primers. The PCR products were fluorescently labeled by primer extension with 6-arboxyfluorescein (6-FAM) 5'-labeled reporter sequence-specific primer (2 min at 95 C, 20 s at 68 C and 10 min at 72 C) and these products were digested with 5U of HpaI (New England Biolabs) for 2h at 37 C. The fragments were purified using Qiaquick PCR columns (Qiagen), analyzed on an ABI 3130xL genetic analyzer (Applied Biosystems) with peak positions identified by using a set of X-rhodamine (ROX)-labeled MapMarker1000 molecular weight standards (BioVentures). The raw capillary electrophoresis data was processed using Attagraph software (Attagene).
Turning to `O=C/C(Cl)=C(/Cl)C(=O)O`, the compound was classed as inactive.

Turning to `O=C(Cl)OCCOCCOC(=O)Cl`, the outcome was inactive.

Turning to `O=NN1CCCCCC1`, the outcome was inactive.

On to `OCC(c1ccc(Cl)cc1)c1ccc(Cl)cc1`, for which the compound was classed as inactive.

As to `Cc1cc(Cl)ccc1O`, the compound was called inactive.

On to `COc1ccccc1N`, for which the compound was called inactive.

As to `O=C(O)CC(O)(CC(=O)O)C(=O)O`, the outcome was inactive.

For `COC(F)(C(F)(F)C(F)(F)F)C(F)(C(F)(F)F)C(F)(F)F` (stereo not given), the result was inactive.

For `CCCCC(CC)C(=O)Cl` (stereo not given), the compound was called inactive.

In the case of `Brc1ccc(Oc2c(Br)cc(Br)cc2Br)c(Br)c1`, the call was inactive.

Regarding `Clc1cccc(Cl)c1Cl`, the outcome was inactive.

`CCCCC(CC)COC(=O)Cl` (stereo not given): the compound was called inactive.

For the compound `CCOP(=S)(OCC)OP(=S)(OCC)OCC`, the compound was called inactive.

As to `[Cl][Sn]([c]1ccccc1)([c]1ccccc1)[c]1ccccc1`, the compound was called inactive.

As to `Nc1ccc(Br)cc1`, the outcome was inactive.

As for `OC(Cc1ccccc1Cl)(Cn1cncn1)C1(Cl)CC1` (stereo not given), the compound was classed as inactive.

As to `CCOP(=S)(OCC)Oc1ccc(Cl)cc1Cl`, the call was inactive.

For `COCC(=O)N(c1c(C)cccc1C)[C@H](C)C(=O)OC`, the compound was called inactive.

`CCOC(=O)Cc1ccccc1`: the call was inactive.

As for `Oc1c(Cl)cc(Cl)cc1Cl`, the call was inactive.

For `COC(=O)Nc1cccc(OC(=O)Nc2cccc(C)c2)c1`, the result was inactive.

On to `CN(C)c1ccc(N=O)cc1`, for which the result was inactive.

Take `O=C=Nc1ccc(Cl)cc1`: the call was inactive.

On to `BrCc1ccc(Br)cc1`, for which the call was inactive.

Take `N#Cc1cccnc1`: the result was inactive.

`C=CC(F)(C(F)(F)F)C(F)(F)C(F)(F)F` (stereo not given): the outcome was inactive.

Take `CC1(C)COP(Oc2ccccc2)OC1`: the call was inactive.

With `CC(=O)C(F)(F)C(F)(F)F`, the result was inactive.

For `O=C(O)C1(c2ccc3c(c2)OC[C@H](Cc2ccc(-c4ccccc4)cc2)[C@H]3O)CCCC1`, the call was inactive.

For `CC(C)[C@@H](Nc1ccc(C(F)(F)F)cc1Cl)C(=O)OC(C#N)c1cccc(Oc2ccccc2)c1` (stereo not given in full), the compound was classed as inactive.

On to `CCOP(=O)(OCC)SCCSCC`, for which the outcome was inactive.

Turning to `CC(C)[C@H](C(=O)OC(C#N)c1cccc(Oc2ccccc2)c1)c1ccc(OC(F)F)cc1` (stereo not given in full), the outcome was inactive.

As for `Cc1ccccc1OP(=O)(Oc1ccccc1C)Oc1ccccc1C`, the outcome was inactive.

Turning to `CS(=O)(=O)c1ccc(C(=O)C2C(=O)CCCC2=O)c(Cl)c1COCC(F)(F)F`, the call was inactive.

In the case of `Nc1c(Oc2ccccc2)cc(O)c2c1C(=O)c1ccccc1C2=O`, the call was inactive.

On to `CCOC(=O)CCN(SN(C)C(=O)Oc1cccc2c1OC(C)(C)C2)C(C)C`, for which the result was inactive.

In the case of `c1cc[c]([Sb]([c]2ccccc2)[c]2ccccc2)cc1`, the outcome was inactive.

As for `O=[N+]([O-])c1ccc(Nc2ccccc2)cc1`, the compound was classed as inactive.

For the compound `CCCCN(CCCC)C(=S)[S-].CCCCN(CCCC)C(=S)[S-].[Ni+2]`, the compound was called inactive.

`O=c1[nH]c(=O)n(Cl)c(=O)n1Cl`: the result was inactive.

The values are drawn from PubChem BioAssay (EPA / NIEHS).
